Records with an inconclusive call do not appear. A call without a number means that no potency is given here. Active and inactive are the calls of the source. The call rests on the fitted dose curve; in most records, active means well fitted curve in the direction sought with a large enough effect; inconclusive means small, poorly fitted or top-dose-only effect, or another doubt; inactive means no such curve, though single readings can be large; an effect the other way counts as inactive or inconclusive.
Experiment: P-glycoprotein substrates identified in KB-3-1 adenocarcinoma cell line, qHTS therapeutic library screen (AID 1346986); further: nearly all actives have a fitted effect of over 60% in size;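 further: potency is for cytotoxicity meaning loss of cell viability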
Conditions: KB-3-1 parental cells viability, CellTiter-Glo, 72 h; series mostly up to 44.5 µM
In short: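 In 1536-well format, 500 cells/well received pinned compound titrations and were incubated 72 h, 5% CO2. Viability was read by CellTiter-Glo; cytotoxic if AC50 < 10 uM and efficacy >50%.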
Potency means the concentration at half of the fitted maximal effect.

SMILES	Potency
O=S(=O)(NCCNC/C=C/c1ccc(Br)cc1)c1cccc2cnccc12	inactive
C=CC(=O)Nc1cccc(Nc2nc(Nc3ccccc3)ncc2C)c1	18.4 µM (active)
CC(C)=CCC/C(C)=C/CC/C(C)=C/CSc1ccccc1C(=O)O	inactive
CCOC(=O)c1c2c3c(cccc3[nH]c1=O)C(=O)c1ccccc1-2	inactive
CCOc1cccc2c1OC(c1ccc(F)cc1)C([N+](=O)[O-])=C2 (stereo not given)	8.2 µM (active)
COC(=O)C#Cc1ccc([N+](=O)[O-])cc1	13 µM (active)
C[n+]1cc(NC(=O)c2cccc(C(=O)Nc3cc4ccccc4[n+](C)c3)n2)cc2ccccc21	16.4 µM (active)
CN1CCN(c2nc(C3=C(c4c[nH]c5ccccc45)C(=O)NC3=O)c3ccccc3n2)CC1	inactive
Cc1cc(F)c(Nc2ncnc3cc(OCc4ccccc4)ccc23)cc1O	inactive
c1ccc(-c2[nH]ncc2-c2ccnc3ccccc23)nc1	inactive
C/C(=C1/C(=O)Nc2ccc(NC(N)=O)cc21)c1ccc[nH]1	4.61 µM (active)
Nc1nc(N)c2nc(-c3cccc(O)c3)cnc2n1	5.8 µM (active)
CN(C)Cc1cccc(N=C(c2ccccc2)c2c(O)[nH]c3cc(C(N)=O)ccc23)c1	inactive
Cc1ccc(Nc2ncc3c(n2)N(C)C(=O)N(c2cc(NC(=O)c4cccc(C(F)(F)F)c4)ccc2C)C3)cn1	inactive
CCCCCC1CC1CC1CC1CCCCCCCC(=O)O (stereo not given)	inactive
CCCCCCCCCCCCCCCCOCCCOP(=O)(O)COC(CO)Cn1ccc(N)nc1=O (stereo not given)	8.2 µM (active)
O=c1cc(N2CCNCC2)oc2c(-c3ccccc3)cccc12	7.31 µM (active)
COc1ccc(-c2oc3ncnc(N)c3c2-c2ccc(NC(=O)Nc3cc(C(F)(F)F)ccc3F)cc2)cc1	4.61 µM (active)
COC1(c2sc3c(N4CCOCC4)nc(-c4cnc(N)nc4)nc3c2C)COC1	0.184 µM (active)
CS(=O)(=O)c1ccc([C@@H](C[C@H]2CCC(=O)C2)C(=O)Nc2cnccn2)cc1Cl	inactive

SMILES	Potency
CC(CCc1ccccn1)(CCc1ccccn1)C(=O)c1ccccc1	inactive
CC(C)OC(=O)OCOP(=O)(COC(C)Cn1cnc2c(N)ncnc21)OCOC(=O)OC(C)C (stereo not given)	inactive
CNC(=O)c1c(C)oc2cc(Oc3ncnc4cc(OC)c(OC)cc34)ccc12	inactive
O=C(O[C@@H]1Cc2c(O)cc(O)cc2O[C@H]1c1cc(O)c(O)c(O)c1)c1cc(O)c(O)c(O)c1	inactive
c1nc(NCC2CCOC2)c2cc(-c3ccc4c(c3)OCO4)ccc2n1 (stereo not given)	inactive
COc1cc2ncnc(Sc3nnc(C)s3)c2cc1OC	18.4 µM (active)
N#Cc1cccc(CN2CCC(N(Cc3cccnc3)C(=O)Nc3ccccc3-c3ccccc3)CC2)c1	inactive
COCc1c(-c2ccc(NC(=O)Nc3cc(C(F)(F)F)ccc3F)c(F)c2)c2c(N)ncnn2c1CN1CCOCC1	16.4 µM (active)
Cc1cc(-c2ccc(/C=C3\SC(=Nc4ccc(Cl)c(C(=O)O)c4)NC3=O)o2)c([N+](=O)[O-])cc1C	inactive
NC1CCCN(c2c(/C=C3\SC(=O)NC3=O)cccc2-c2ccccc2)C1 (stereo not given)	inactive
OCC(O)CCO/N=C1/C(c2c(O)[nH]c3ccccc23)=Nc2ccccc21 (stereo not given)	14.6 µM (active)
CCOC(=O)N1CCN(C(=O)Cn2sc3nc(C)cc(C)c3c2=O)CC1	inactive
Cn1cc(-c2cc(Oc3cc(F)c(NC(=O)C4(C(=O)Nc5ccccc5)CC4)cc3F)ccn2)cn1	18.4 µM (active)
Oc1cccc(Nc2ccnc3cc(-c4cccc(CN5CCOCC5)c4)sc23)c1	7.31 µM (active)
COc1cc(OC)cc(N(CCNC(C)C)c2ccc3ncc(-c4cnn(C)c4)nc3c2)c1	10.3 µM (active)
O=C(O)c1c[nH]c2c(ccc3ccccc32)c1=O	inactive
Cc1nc(CNc2ncnc3ccc(-c4ccc5c(c4)OCO5)cc23)cs1	inactive
O=C(NOCCO)c1cc(CN2OCCCC2=O)c(F)c(F)c1Nc1ccc(I)cc1F	inactive
Cc1c[nH]c(/C=C2\C(=O)Nc3ccccc32)c1CCC(=O)O	inactive

Experiment: P-glycoprotein substrates identified in KB-8-5-11 adenocarcinoma cell line, qHTS therapeutic library screen (AID 1346987); further: nearly all actives have a fitted effect of over 65% in size
Conditions: KB-8-5-11 (P-gp overexpressing) viability, CellTiter-Glo, 72 h; series mostly up to 44.5 µM
In short: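 Compounds are pinned in dose-response onto KB-8-5-11 cells (500 cells/well, colchicine-free medium) and left 72 h at 37 degree C. CellTiter-Glo luminescence then yields AC50 values.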

SMILES	Potency
C=CC(=O)Nc1cccc(Nc2nc(Nc3ccccc3)ncc2C)c1	13 µM (active)
CCOC(=O)c1c2c3c(cccc3[nH]c1=O)C(=O)c1ccccc1-2	inactive
CCOc1cccc2c1OC(c1ccc(F)cc1)C([N+](=O)[O-])=C2 (stereo not given)	11.6 µM (active)
COC(=O)C#Cc1ccc([N+](=O)[O-])cc1	18.4 µM (active)
C[n+]1cc(NC(=O)c2cccc(C(=O)Nc3cc4ccccc4[n+](C)c3)n2)cc2ccccc21	inactive
CN1CCN(c2nc(C3=C(c4c[nH]c5ccccc45)C(=O)NC3=O)c3ccccc3n2)CC1	inactive
C/C(=C1/C(=O)Nc2ccc(NC(N)=O)cc21)c1ccc[nH]1	4.61 µM (active)
Nc1nc(N)c2nc(-c3cccc(O)c3)cnc2n1	7.31 µM (active)
CCCCCC1CC1CC1CC1CCCCCCCC(=O)O (stereo not given)	inactive
COc1ccc(-c2oc3ncnc(N)c3c2-c2ccc(NC(=O)Nc3cc(C(F)(F)F)ccc3F)cc2)cc1	5.8 µM (active)
COC1(c2sc3c(N4CCOCC4)nc(-c4cnc(N)nc4)nc3c2C)COC1	0.184 µM (active)
CS(=O)(=O)c1ccc([C@@H](C[C@H]2CCC(=O)C2)C(=O)Nc2cnccn2)cc1Cl	inactive
CC(CCc1ccccn1)(CCc1ccccn1)C(=O)c1ccccc1	inactive
CC(C)OC(=O)OCOP(=O)(COC(C)Cn1cnc2c(N)ncnc21)OCOC(=O)OC(C)C (stereo not given)	inactive
O=C(O[C@@H]1Cc2c(O)cc(O)cc2O[C@H]1c1cc(O)c(O)c(O)c1)c1cc(O)c(O)c(O)c1	inactive
c1nc(NCC2CCOC2)c2cc(-c3ccc4c(c3)OCO4)ccc2n1 (stereo not given)	inactive
COc1cc2ncnc(Sc3nnc(C)s3)c2cc1OC	16.4 µM (active)
N#Cc1cccc(CN2CCC(N(Cc3cccnc3)C(=O)Nc3ccccc3-c3ccccc3)CC2)c1	inactive
Cc1cc(-c2ccc(/C=C3\SC(=Nc4ccc(Cl)c(C(=O)O)c4)NC3=O)o2)c([N+](=O)[O-])cc1C	inactive
NC1CCCN(c2c(/C=C3\SC(=O)NC3=O)cccc2-c2ccccc2)C1 (stereo not given)	inactive
OCC(O)CCO/N=C1/C(c2c(O)[nH]c3ccccc23)=Nc2ccccc21 (stereo not given)	16.4 µM (active)
CCOC(=O)N1CCN(C(=O)Cn2sc3nc(C)cc(C)c3c2=O)CC1	inactive
Oc1cccc(Nc2ccnc3cc(-c4cccc(CN5CCOCC5)c4)sc23)c1	8.2 µM (active)
O=C(O)c1c[nH]c2c(ccc3ccccc32)c1=O	inactive
Cc1nc(CNc2ncnc3ccc(-c4ccc5c(c4)OCO5)cc23)cs1	inactive
Cc1c[nH]c(/C=C2\C(=O)Nc3ccccc32)c1CCC(=O)O	inactive

Reference: PubChem BioAssay (NCATS)
